According to PubChem BioAssay AID624417 (National Center for Advancing Translational Sciences (NCATS), 2012):
Hit rate of the full screen: of about 410,000 compounds, about 6,400 (1.6%) were called active. Roughly 20% stayed inconclusive and do not appear here. Calls follow the shape of the dose curve; as a rule, active = well fitted inhibition curve with a large enough effect; inconclusive = small, poorly fitted or top-dose-only effect; inactive = no such curve, though single readings can be large or run the other way. This excerpt belongs to a sample that is enriched for actives.

Target: Glucagon-like peptide 1 receptor (Homo sapiens) (UniProt P43220)
Sequence (P43220 whole entry, looked up): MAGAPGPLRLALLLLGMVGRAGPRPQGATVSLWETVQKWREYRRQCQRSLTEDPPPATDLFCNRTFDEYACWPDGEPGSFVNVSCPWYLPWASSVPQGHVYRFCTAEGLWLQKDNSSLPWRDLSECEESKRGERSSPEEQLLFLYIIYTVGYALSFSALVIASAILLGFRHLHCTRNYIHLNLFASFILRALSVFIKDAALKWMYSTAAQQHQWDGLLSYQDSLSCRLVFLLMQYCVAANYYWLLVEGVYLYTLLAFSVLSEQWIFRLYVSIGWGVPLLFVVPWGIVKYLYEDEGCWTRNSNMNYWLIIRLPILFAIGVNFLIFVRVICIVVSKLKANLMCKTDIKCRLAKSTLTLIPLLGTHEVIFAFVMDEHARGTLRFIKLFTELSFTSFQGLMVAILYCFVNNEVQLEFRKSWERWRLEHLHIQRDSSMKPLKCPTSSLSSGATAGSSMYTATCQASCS
Assay: qHTS of GLP-1 Receptor Inverse Agonists (Inhibition Mode); also: nearly all actives have a fitted effect of over 55% in size
Conditions: HEK293 GLP-1R CRE-luciferase, luminescence, 24 h, GLP-1R form is constitutively active; series mostly up to 38.3 µM; activity change, negative = inhibition: at the top concentration
Procedure, shortened: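 Cells are plated, allowed 12 hours at 37 deg C, then treated with compounds for 24 hr before luciferase detection reagent is added and luminescence is read after 12 min at room temperature. The HEK293 line carries constitutively active GLP-1R with a cAMP-responsive reporter.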
% is scaled to controls: 0 for no effect and ±100 for the full control effect; potency is read from the fitted curve at half-maximal effect.

SMILES	activity change, negative = inhibition	Potency
CC(C)C1CCN(C(=O)C2CCC(=O)N(C3CCCCCC3)C2)CC1 (stereo not given)	4.55% (inactive)	–
COc1cc(NC(=O)c2cc(C3CC3)nc3c2c(C)nn3-c2ccccc2)cc(OC)c1	–	10 µM (active)
Nc1ncnc2c1ncn2[C@@H]1O[C@H](C(=O)N2CCSC2)[C@@H](O)[C@H]1O	0.629% (inactive)	–
CC(C)Cn1cc(-c2cncc3nccn23)cn1	12.6% (inactive)	–
O=C(NC1(C(F)(F)F)N=C(c2ccccc2)N(C2CCCCC2)C1=O)c1ccccc1F (stereo not given)	–	11.2 µM (active)
Cc1ccc(F)c(S(=O)(=O)NC(=O)C2(C)CCN2C(=O)c2ccco2)c1 (stereo not given)	24.1% (inactive)	–
Cc1ccc(C(=O)NNC(=O)CSc2nnc3ccccn23)cc1	-23.9% (inactive)	–
O=S(=O)(c1cccc(C(F)(F)F)c1)N1c2ccccc2-n2cccc2C1c1cccnc1 (stereo not given)	–	10 µM (active)
COc1cc(SC)ccc1C(=O)Nc1nc(C)cs1	–	1.12 µM (active)
COC(=O)c1ccc2c(c1)S(=O)(=O)NC2C (stereo not given)	5.42% (inactive)	–
O=C1CCC(=O)N1CCC(=O)N(C(=O)NC1CCCCC1)C1CCCCC1	9.57% (inactive)	–
O=C(NCCN1CCOCC1)C1CCN(S(=O)(=O)c2ccccc2)CC1	4.84% (inactive)	–
COc1ccc(N2CCN(S(=O)(=O)c3cc(Br)cnc3N)CC2)cc1	11.4% (inactive)	–
CCOC(=O)c1cnn2c(SC)ncnc12	14.2% (inactive)	–
COc1ccc(CN2C(=O)C(CC(=O)NCCN3CCOCC3)CC(C(=O)N(C(C)C)C(C)C)=C2C)cc1 (stereo not given)	14.3% (inactive)	–
CC(C)(C)S(=O)N1Cc2cc(C(=O)NCCCN3CCOCC3)nc(-c3cccc(-c4cc5ccccc5o4)c3)c2[C@H]1CCO (stereo not given in full)	4.49% (inactive)	–
COc1ccc(-c2cc(NC=O)c3ncc(-c4ccccc4)n3c2)cc1OC	-18.1% (inactive)	–
CCN(CC(=O)Nc1cc(Cl)ccc1C)C(=O)CN1C(=O)NC2(CCCC2)C1=O	2.03% (inactive)	–
COc1ccc(NC(=O)c2sc3nc(C)nc(N4CCN(c5ccccn5)CC4)c3c2C)c(OC)c1	9.53% (inactive)	–
COc1ccccc1CNC(=O)c1cc(-c2cc(F)ccc2OC)n[nH]1	-19.5% (inactive)	–
O=C(NC1CCCC1)C1CCN(C(=O)Nc2cccc(Cl)c2)CC1	-7.43% (inactive)	–
N#C/C(=C\c1ccc(-c2cccc([N+](=O)[O-])c2)o1)C(=O)NCCN1CCOCC1	31.2% [at 7.66 µM] (inactive)	–
CCNC(=O)CCc1nc(-c2ccc(C)cc2)no1	5.28% (inactive)	–
COc1ccc(C(CNC(=O)CSc2ccccc2)N2CCOCC2)cc1 (stereo not given)	-4.63% (inactive)	–

SMILES	activity change, negative = inhibition	Potency
Cc1ccc([C@H]2N[C@]3(CCCN(Cc4ccccc4)C3=O)[C@H]3C(=O)N(Cc4ccccc4)C(=O)[C@@H]23)cc1	-28.2% (inactive)	–
Cc1nccn1-c1ccc(NC(=O)[C@H]2O[C@@H](n3ccc(=O)[nH]c3=O)[C@H](O)[C@@H]2O)cc1	8.26% (inactive)	–
CCC[C@@H]1C[C@@]1(CCC)[C@@H](NC(=O)c1ccccc1)c1ccc(C(=O)OC)cc1	–	5.01 µM (active)
CCOC(=O)N1CCN(C(=O)COc2ccc(Cl)cc2C)CC1	-2.5% (inactive)	–
O=C(Nc1cc(Br)ccc1F)c1nc[nH]c1C(=O)NCc1ccccc1	-18.9% (inactive)	–
COc1ccc(CNC(=O)c2ccc(-c3cccnc3)c3ccoc23)cc1OC	24.1% (inactive)	–
Cc1nccn1-c1ccc(NC(=O)[C@H]2O[C@@H](n3cnc4c(N)ncnc43)[C@H](O)[C@@H]2O)cc1	32.2% (inactive)	–
O=S(=O)(Cc1ccccc1)c1nc2ccccc2n1Cc1ccccn1	0.0124% [at 7.66 µM] (inactive)	–
C[C@H]1CN([C@@H](C)CO)C(=O)c2cc(C3=CCCCC3)cnc2O[C@@H]1CN(C)C(=O)Cc1ccccc1	-17.6% (inactive)	–
Cc1onc(-c2ccccc2Cl)c1C(=O)NCCn1ccc2ccccc21	–	6.31 µM (active)
Cc1c(C)n(Cc2ccc(Cl)cc2)c2ccc(C(=O)NCCc3ccc(S(N)(=O)=O)cc3)cc12	-12.1% (inactive)	–
CCOC(=O)/C(=N\Nc1ccccc1Cl)N(C)C1CCS(=O)(=O)C1 (stereo not given)	-27.7% (inactive)	–
CCNC(=O)CN(c1ccc(C)cc1)S(=O)(=O)c1ccc(SC)cc1	-13.4% (inactive)	–
COCCNc1ncnc2c1c(-c1ccccc1)cn2-c1ccc(C)c(Cl)c1	2.32% (inactive)	–
O=C(OCC(=O)N1CCCCCC1)c1cccc(Cl)c1Cl	-32.7% (inactive)	–
CCOc1ccccc1-c1cc(C(=O)N2CCOCC2)c2ccccc2n1	-1.25% (inactive)	–
Cc1ccc(C(=O)N/C(=C/c2ccc(-c3cccc([N+](=O)[O-])c3)o2)C(=O)NCCCN(C)C)cc1	–	10 µM (active)
CC(=O)Nc1ccc(CNc2nc(NCCN(C)C)nc3cc(-c4ccccc4)sc23)cc1	-27.5% (inactive)	–
C[C@@H]1CN([C@H](C)CO)C(=O)CCCn2nncc2CO[C@@H]1CN(C)S(=O)(=O)c1cccc(C#N)c1	1.58% (inactive)	–
Cn1c(=O)c2c(nc(SCC(=O)Nc3ccccc3N3CCCCC3)n2C)n(C)c1=O	116% (inactive)	–
CCCc1c(C(=O)Nc2ccc(F)cc2)cnn1-c1ccccc1	–	10 µM (active)
COc1ccccc1Cc1c(-c2ccc(Cl)cc2)nc2c3ccccc3ccn12	10.4% (inactive)	–
CC(=O)c1cccc(-c2cnc3c(NC=O)cc(-c4ccccc4Oc4ccccc4)cn23)c1	-19.1% (inactive)	–
O=C(O)c1ccc(N=NN2CCOCC2)cc1	0.44% (inactive)	–

SMILES	activity change, negative = inhibition	Potency
COC(=O)c1ccc2nc(-c3cccc(Br)c3)c(Cc3ccccc3C(F)(F)F)n2c1	11.6% (inactive)	–
Cc1cc(-n2nc(C)cc2C)n2nc(C)c(-c3ccccc3)c2n1	-10.6% (inactive)	–
CCC1NC(=O)c2cccnc2-n2c1nc1ccc(C)cc1c2=O (stereo not given)	-5.41% (inactive)	–
COc1ccc(C(=O)C(OP(=O)(OC)OC)c2ccccc2OC)cc1 (stereo not given)	5.29% (inactive)	–
COc1ccc(NC(=O)CN(C)C(=O)c2cc(C)oc2C)cc1	7.15% (inactive)	–
O=C1OCCOC2CCCc3oc(-c4ccccc4)c1c32 (stereo not given)	8.65% (inactive)	–
O=C(/C=C/[C@H]1O[C@@H](n2ccc(=O)[nH]c2=O)[C@H](O)[C@@H]1O)NCc1ccccn1	1.39% (inactive)	–
O=C(CNS(=O)(=O)c1cccc(C(F)(F)F)c1)Nc1ccccc1F	-16.9% (inactive)	–
NNC(=O)c1ccc(Cl)cc1Cl	5.99% (inactive)	–
CC1(C(=O)NS(=O)(=O)Cc2cccc(Cl)c2)CCN1C(=O)Cc1ccccc1 (stereo not given)	2.44% (inactive)	–
Cc1ccc(C=O)c([B-](F)(F)F)c1	-30.1% (inactive)	–
CCOC(=O)N1CCN(C(=O)c2nn(-c3ccc(C)cc3)c(=O)c3c2c2ccccc2n3C)CC1	-23.3% (inactive)	–
CN(Cc1ccccc1)C(=O)[C@@H]1CCCN1C(=O)[C@@H]1CCCN1C(=O)c1c(F)cccc1F	11.3% (inactive)	–
CC1(C(=O)Nc2ccc3c(c2)OCCO3)CSCC(=O)N1CCOc1ccccc1 (stereo not given)	-16.3% (inactive)	–
COc1ccc(OC)c(C(O)c2ncc(-c3cccc(C(F)(F)F)c3)[nH]2)c1 (stereo not given)	-14.7% (inactive)	–
Cc1ccc(C2(c3ccc(C)cc3)NC(=O)N(Cc3c(C)noc3C)C2=O)cc1	–	10 µM (active)
C[N+](C)(C)CCNC(=O)c1c[nH]c2ccccc12	15.7% (inactive)	–
CCOc1ccc(NS(=O)(=O)c2ccc(C(=O)NCC(c3ccccc3OC)N3CCCC3)cc2)cc1 (stereo not given)	–	11.2 µM (active)
Cc1cc(Br)cn2c(Cc3ccccc3C(F)(F)F)c(C3CCCCC3)nc12	7.58% (inactive)	–
O=C(NC1(C(F)(F)F)NC(=O)N(C2CCCCC2)C1=O)c1ccco1 (stereo not given)	-24.1% (inactive)	–
Cc1ccc(Nc2c3c(nc4ccccc24)CCC3)cc1	–	5.62 µM (active)
Cc1ccc(CN(CC(=O)NC2CCCCC2)C(=O)c2csnn2)cc1	-22.4% (inactive)	–
